Measurements taken from the supplement of paper PMC7726561.

B1: unnamed (peptide)
chain: AHDVDPIEL
B2: unnamed (peptide)
chain: KFDPVGEIL
B3: unnamed (peptide)
chain: FYEPQKGSIYL
B4: unnamed (peptide)
chain: TYDLQESNV
B5: unnamed (peptide)
chain: MFDKDVVML
B6: unnamed (peptide)
chain: HYDPATEEF
B7: unnamed (peptide)
chain: LFDDIDHNM
B8: unnamed (peptide)
chain: VFDPVTKL
B9: unnamed (peptide)
chain: TFDVAPSRLDF
B10: unnamed (peptide)
chain: SFDLLPREF
B11: unnamed (peptide)
chain: TFDSTIHF
B12: unnamed (peptide)
chain: HYDEQQNFF
B13: unnamed (peptide)
chain: TFDPMTRQI
B14: unnamed (peptide)
chain: IYDVQHANL
B15: unnamed (peptide)
chain: FWDPSVNLF
B16: unnamed (peptide)
chain: FYDLYGGEKF
B17: unnamed (peptide)
chain: AWDKEPVLV
B18: unnamed (peptide)
chain: VFPKEPVEL
B19: unnamed (peptide)
chain: AWEERETIL
B20: unnamed (peptide)
chain: SYDPTIENTF
B21: unnamed (peptide)
chain: SFDTGFTSF
B22: unnamed (peptide)
chain: LFDLGGQYL
B23: unnamed (peptide)
chain: SFDPSRTF
B24: unnamed (peptide)
chain: SFDSALQSV

target: HLA-C*04:01; experiment: thermal melting temperature (Tm) of peptide-HLA complex; higher = more thermostable pHLA complex; conditions: C1R-A*02:01
Method: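 Endogenous HLA-C*04:01 ligands were detected in the thermostability assays of both the C1R-A*02:01 and C1R-B*07:02 lines. Lysates were heated 10 min at 37-73 °C and pHLA immunoprecipitated with W6/32. Peptides were quantified by DIA-MS and Tm was taken from a logistic sigmoid fit.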

Sequence | thermal melting temperature [°C]
B1 | 45.7
B2 | 55.9
B3 | 60.5
B4 | 57.5
B5 | 48.9
B6 | 60.2
B7 | 52.6
B8 | 48.3
B9 | 60.1
B10 | 54.7
B11 | 55.9
B12 | 53.5
B13 | 54.1
B14 | 50.7
B15 | 53.7
B16 | 48.8
B17 | 57.8
B18 | 52.4
B19 | 57.8
B20 | 54.9
B21 | 48.1
B22 | 48.8
B23 | 53.7
B24 | 56.4

same assay, conditions: C1R-B*07:02

Sequence | thermal melting temperature [°C]
B1 | 46.9
B2 | 54.9
B3 | 62.1
B4 | 55.5
B5 | 54.6
B6 | 58.2
B7 | 53.7
B8 | 48.6
B9 | 62.2
B10 | 55.9
B11 | 58
B12 | 53.3
B13 | 57
B14 | 53
B15 | 52.4
B16 | 48.5
B17 | 57.6
B18 | 52.2
B19 | 56.3
B20 | 58.1
B21 | 46.1
B22 | 44.5
B23 | 52.8
B24 | 60.7
